Most compounds without a hit are left out; they make up all but 19% or so of the library.
MARV entry inh – qHTS for inhibitors of binding or entry into cells for Marburg Virus; 1.8% of 300,000 active; AID 540276, 2011; Marburg virus pseudotyped entry inhibition, cell reporter; Potency, µM (top dose mostly 37.8 µM), without a hit: at the top dose activity change, negative = inhibition, hits mostly inhibitors; calls by dose curve; tested in HEK293 cells; also: potency is read from the fitted curve at half-maximal effect; % is scaled to controls: 0 for no effect and ±100 for the full control effect
Lassa entry inh – qHTS for Inhibitors of binding or entry into cells for Lassa Virus. Potency, µM (doses to about 37.9 µM), inactives show at the highest dose activity change, negative = inhibition, usual class: inhibitors. 1.2% of 300,000 active. Lassa virus pseudotype entry inhibition, cell reporter. AID 540256, 2011; calls by dose curve; tested in HEK293 cells; also: potency is read from the fitted curve at half-maximal effect; % is scaled to controls: 0 for no effect and ±100 for the full control effect; nearly all actives have a fitted effect of over 50% in size
Shiga inhibitor – A qHTS for Small Molecule Inhibitors of Shiga Toxin | inhibition, % at 38.7 µM | 9.2% of 290,000 active | Vero cells, Shiga toxin protein synthesis inhibition reporter | AID 2315, 2010; in the data active = inhibition mostly above about 28%, no sharp cut-off; inactive = mostly below about 43%; also: 0% is about no effect
Pf growth 48h – Primary qHTS for delayed death inhibitors of the malarial parasite plastid, 48 hour incubation; P. falciparum luciferase growth in erythrocytes, 48 h; Potency, µM (top dose mostly 28.7 µM), for inactives: at the highest dose activity change, negative = inhibition, actives largely listed as inhibitors; 5.9% of 310,000 active; AID 504832, 2011; also: potency is read from the fitted curve at half-maximal effect; % is scaled to controls: 0 for no effect and ±100 for the full control effect
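First compound was added to culture medium, then infected red cells at 0.1% parasitemia and 2% hematocrit (final). After incubation at 37 C under 5% CO2, luciferase detection reagent was dispensed and light output recorded.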
CHX counter – Cycloheximide Counterscreen for Small Molecule Inhibitors of Shiga Toxin; cell reporter, cycloheximide protein synthesis inhibition counterscreen; max response, %; 12% of 300,000 active; in the data active = max response mostly above about 13%, no sharp cut-off; inactive = mostly below about 14%; also: read at 38.3 µM for the half of the compounds with a filed dose; 0% is about no effect
Pf growth 96h – Primary qHTS for delayed death inhibitors of the malarial parasite plastid, 96 hour incubation; P. falciparum luciferase reporter growth, 96 h; 6.9% of 320,000 active; Potency, µM (titrated, usually from 28.7 µM), inactives show at the top dose activity change, negative = inhibition, actives largely listed as inhibitors; also: potency is read from the fitted curve at half-maximal effect; % is scaled to controls: 0 for no effect and ±100 for the full control effect
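Plates of compound plus infected erythrocytes (2% hematocrit, 0.05% parasitemia final) incubate 96 hours, 37 C, 5% CO2. Detection reagent added; reduced luminescence from the parasites' luciferase reporter flags inhibition.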
An asterisk follows results filed as active; i = inactive; ? = inconclusive; nt = no result given; + = active, no number; ! = not active in a repeat; [ ] = another dose, or the depositor's remark. Unless noted, calls follow the shape of the dose curve; as a rule, active = well fitted inhibition curve with a large enough effect; inconclusive = small, poorly fitted or top-dose-only effect, or another doubt; inactive = no such curve, though single readings can be large or run the other way.

SMILES	MARV entry inh	Lassa entry inh	Shiga inhibitor	Pf growth 48h	CHX counter	Pf growth 96h
O=C(CNc1ccc2ccccc2c1)N/N=C/c1ccc(OC(=O)/C=C/c2ccco2)cc1	10%	?	-5	8.3µM*	15	31%
Cc1cc(/C=N/NC(=O)c2cccs2)c(C)n1-c1cnccn1	nt	nt	59*	266%	48*	73%
S=C(NCC1CCCO1)Nc1cccc(Cl)c1 (stereo unspecified)	7%	24%	15	7%	4	12%
Cc1ccc(-n2c(C)cc(/C=N/NC(=O)c3ccncc3)c2C)c(C)c1	-1%	1%	13	2.3µM*	14	1.7µM*
Cc1ccc2oc(=O)c(-c3nc(-c4cccs4)no3)cc2c1	nt	-1%[46.1 µM]	nt	nt	nt	nt
CC1(C)Cc2c(c(-c3ccccc3)[nH]c(=O)c2C#N)CS1	1%	1%	-12	-2%	5	1%
Cc1ccc(N2C(=N)/C(=C3/Nc4ccccc4S3)C(c3ccccc3)C2=O)cc1 (stereo unspecified)	12%	7%	62*	-1%	44*	?
COc1ccc2c(c1)CCC1C2=NN(/C(C)=C/C(C)=O)C1c1cccc(F)c1 (stereo unspecified)	?	0%	47*	-13%	32*	-17%
c1ccc2c(C[C@@H]3CNCCN3CC3CCCCC3)cccc2c1	nt	nt	nt	?	nt	12µM*
COc1oc(=O)c2cc(N)ccc2c1Cl	nt	nt	71*	nt	62*	nt
COc1ccc(C(=O)N2CCN(CC(=O)N3CCOCC3)CC2)cc1	nt	nt	9	18%	-1	4.7µM*!
CCc1ccc2c(CN3CCC(C(=O)OC)CC3)cc(=O)oc2c1	6%[46.1 µM]	0%[46.1 µM]	21	nt	16*	-4%
C[C@@H]1CN(C(=O)c2cc(COc3cccc(C(F)(F)F)c3)on2)C[C@H](C)O1	-7%	17%	-12	?	19	8%
C/C(=N\NC(=S)Nc1cccc(C)c1)c1ccco1	-2%[46.1 µM]	?	-11	?	-1	16%
CCc1ccccc1NC(=O)C1CCCN(c2ncnc3onc(-c4ccc(F)cc4)c23)C1 (stereo unspecified)	nt	nt	2	?	-5	?
O=C(CCOc1ccccc1)Nc1ccnn1C1CCN(Cc2ccc(O)cc2)CC1	-3%[46.1 µM]	-1%[46.1 µM]	-30	9.3µM*	-1	24%
O=C(O)c1cccc(NC(=O)c2ccc(Cl)c(S(=O)(=O)N3CCCCCC3)c2)c1	nt	nt	101*	i	50*	?
CCCc1cc(=O)oc2c(CN3CCOCC3)c(O)ccc12	9%	-1%	-10	?	10	?
COc1ccc(S(=O)(=O)N2CCC(c3cc(-c4cccc5ccccc45)n[nH]3)CC2)cc1	?	-25%	-8	?	-2	?
CC(=O)Nc1cccc(Cn2cccn2)c1	-5%	nt	6	6%	-1	13µM*
COc1ccccc1NC(=O)/C=C\c1ccco1	nt	nt	68*	nt	41*	9%
N#C/C(=C\c1ccccc1C(=O)O)c1nc2ccccc2[nH]1	?	?	49*	?	17*	-1%
N#Cc1nc(COc2ccccc2F)oc1NCCCn1ccnc1	6%	9%	-4	17%	13	12%
Cc1ccc(-c2nsc3c(N4CCC(C(N)=O)CC4)ncnc23)cc1	25%	?	52*	149%	33*	?
CCOC(=O)c1c(NC(=O)CSc2nnc(N)s2)sc(C)c1-c1ccc(C)cc1	nt	nt	-4	?	-3	10µM*
SMILES	MARV entry inh	Lassa entry inh	Shiga inhibitor	Pf growth 48h	CHX counter	Pf growth 96h
CCN1CCN(c2ccc(S(=O)(=O)N3CCCCC3)cc2NC(=O)Cc2ccc(OC)cc2)CC1	?	5%	10	9.3µM*	7	5.9µM*
CCN(CC)S(=O)(=O)c1ccc(C(=O)N2CCc3ccccc32)cc1	-16%[46.1 µM]	-2%[46.1 µM]	-16	-29%	6	?
CCCCn1c(NC(=O)c2ccccc2)c(C#N)c2nc3ccccc3nc21	?	?	-11	5.9µM*	-5	nt
Cc1cc(NC(=O)C2CC=CCC2C(=O)O)ccc1NC(=O)c1ccccc1 (stereo unspecified)	2%[46.1 µM]	-24%[46.1 µM]	25*	?	25	9.3µM*
COCc1cc(CN2CCCC2)c(O)c2ncccc12	26µM*	?	-10	2.9µM*	18	?
Cc1cccc(-c2ncc(CN3CCN(CC(C)C)C(CCO)C3)cn2)c1 (stereo unspecified)	4%[46.1 µM]	15%	41*	22%	15	-14%
CCOc1cccc(NC(=O)c2cccc(F)c2)c1	nt	nt	102*	27%	20*	4%
CC1(C)C(=O)OC(c2cccs2)C(C)(C)C1=O (stereo unspecified)	5%	-9%	-16	3%	-5	1.9µM*
Cc1ccc(C)c(S(=O)(=O)N2CCN(C(=O)c3sccc3C)CC2)c1	?	-12%	nt	?	nt	-11%
CCn1cc(C(=O)N[C@@H](CCSC)C(=O)NC(C)(C)CO)c(=O)c2cc3c(cc21)OCO3	nt	nt	-7	1.9µM*	-1	1.5µM*
O=C(NC1CCCC1)c1cc2c(=O)n3ccccc3nc2s1	nt	nt	nt	41%	nt	4%
Cn1c(O)c(C=Nc2ccc(F)cc2)c(=O)[nH]c1=O	nt	nt	-3	2%	-2	?
CCNC(=O)C(=O)c1c(-c2ccccc2)[nH]c2ccccc12	10%[46.1 µM]	1%[46.1 µM]	-4	4%	-2	-7%
CCN(CC)c1ccc(-n2c(O)c(C=C3N=c4ccccc4=N3)sc2=S)cc1	0%	-15%	-6	22%	-4	-18%
CS(=O)(=O)N1N=C(c2cccs2)CC1c1ccccc1F (stereo unspecified)	10%[46.1 µM]	?	12	10%	-2	-29%
Cc1cc(C(=O)NCc2cccnc2)no1	9%	-30%[14.3 µM]	-8	18%	-2	nt
COc1ccc(C2SCC(=O)Nc3c2c(C)nn3C2CCOC(C)(C)C2)cc1OC (stereo unspecified)	7%	-3%	-8	nt	3	-24%
C=CCNC(=S)Nc1ccc(C)cc1[N+](=O)[O-]	nt	nt	26	20%	15	?
COc1cc(OC)cc(N(C(=O)c2snc(C(N)=O)c2N)C(C(=O)NCC2CCCO2)c2ccc(C)o2)c1 (stereo unspecified)	nt	nt	3	4.7µM*	-2	36%
Cc1ccc(N/N=C(\C#N)C(=N)N2CCOCC2)cc1	20%[46.1 µM]	?	+	98%	56*	151%
Cc1ccc([N+](=O)[O-])c(OCc2ncc(Cl)n2C)c1	?	?	72*	49%	39*	11%
Cc1ccc(SC(C)C(=O)NCC(C)C)cc1 (stereo unspecified)	0%	16%	12	15µM*	9	-7%
O=C(C1c2ccccc2Oc2ccccc21)N1CCN(c2ccc(Cl)cc2)CC1	?	?	-15	nt	-1	2.1µM*
